aSyn UTR act: Activators via SNCA 5'UTR binding, MLPCN; alpha-synuclein 5'UTR reporter, activators screen; AID 1814, 2009; 300,000 compounds, 7.1% hits; activity score, % (tested at 7.5 µM), hits read low; in the data active = activity score below about -60%
Each line names hits and unclear results; the compound was inactive in the other large screens. Not all results are given here.

Cc1cccc(-n2c(O)c(/C=C3/C(c4ccccc4)=Nc4ccccc43)c(=O)[nH]c2=O)c1	aSyn UTR act -174
Cn1c(NN=O)nc2ccccc21	none
CCOc1ccc(-c2c(C)n(-c3ccc(OCC)cc3)c3[n+]2CCCCC3)cc1	none
N=C1c2ccccc2CN1CC(=O)c1ccccc1	aSyn UTR act -186
O=Cc1cn(Cc2ccc(F)cc2)c2ccccc12	none
C[C@]12CCC3C(CCC4=CC(O)CC[C@@]43/C=N/O)C1(O)CCC2C1=CC(=O)OC1 (stereo partly drawn)	none
CCN1C(=O)C(=Cc2ccc(C)s2)C(=O)N(CC)C1=S	aSyn UTR act -158
Nc1c2c(nc3sc4c(c13)CCCCC4)CCCC2	aSyn UTR act -139
C/C(=N\N1CCCCC1)c1c(O)[nH]c(=O)[nH]c1=O	none
CC(=O)O[C@@H]1/C=C/[C@](C)(O)C[C@@H](C)C/C=C/[C@H]2[C@@H]3O[C@]3(C)[C@@H](C)[C@H]3[C@H](Cc4ccccc4)NC(=O)[C@@]312	none
C[C@]12C=CC(=O)C=C1C=C[C@@H]1C2CC[C@]2(C)C(=O)CCC12 (stereo partly drawn)	aSyn UTR act -120
O=C1NC(=O)N(c2ccccc2)C(=O)/C1=C\C=C\c1ccccc1	aSyn UTR act -119
O=C(Nc1ccc(Cl)cc1)OC1CN2CCC1CC2 (stereo not drawn)	aSyn UTR act -114
O=c1c2ccccc2nc(Cc2ccccc2)n1-c1ccccc1	aSyn UTR act -84
COc1cc2c(c(OC)c1OC)-c1ccc(O)cc1[C@@H](NC(C)=O)CC2	none
COc1ccc(-c2cc(=NCC(=O)O)c3ccccc3o2)cc1	aSyn UTR act -128
Cc1cc(N(CCCl)CCCl)ccc1/C=N/N=C(\N)c1cnccn1	aSyn UTR act -74
CC/C=C/CC(=O)N[C@@H](c1ccccc1)[C@@H](O)C(=O)O[C@H]1C[C@@]2(O)[C@@H](OC(=O)c3ccccc3)C3[C@](C)(C(=O)[C@H](OC(C)=O)C(=C1C)C2(C)C)[C@@H](O)C[C@H]1OC[C@@]31OC(C)=O (stereo partly drawn)	none
CCN1C(=O)C(=C2C=C(C)OC(C)=C2)C(=O)N(CC)C1=S	aSyn UTR act -75
CCCCCCCCCCCCCCCC[N+](C)(C)C	none
Cn1cnc([N+](=O)[O-])c1Sc1ccc([N+](=O)[O-])cc1	aSyn UTR act -66
CCCCCCn1c(=O)c(C(=O)Nc2ncccc2O)c(O)c2ccccc21	none
COc1ccc(OC)c(/C=N/OC(=O)Nc2ccc(Cl)cc2)c1	aSyn UTR act -63
O=C(Nc1cccc(Cl)c1)OC1CN2CCC1CC2 (stereo not drawn)	aSyn UTR act -64
COc1ccc(O)c2c(=O)c3c(OC)cc4c(c3oc12)C1C=COC1O4 (stereo not drawn)	none
O=C1NC(=O)N(Cc2ccc(F)cc2)C(=O)/C1=C\C=C\c1ccco1	aSyn UTR act -270
COc1ccc(-c2cc(=Nc3cccc(C(=O)O)c3)c3cc(C)ccc3o2)cc1	aSyn UTR act -81
Fc1ccc(C(OCCN2CCN(CCCc3ccccc3)CC2)c2ccc(F)cc2)cc1	none
O=C1NC(=O)C(C(CC(=O)c2ccccc2)c2ccccc2)C(=O)N1 (stereo not drawn)	aSyn UTR act -65
Cc1ccc(N2C(=O)NC(=O)/C(=C/C=C/c3ccco3)C2=O)cc1	aSyn UTR act -76
Cc1ccc(-c2cc(-c3ccc(C)cc3)[n+](-c3ccccc3)c(-c3ccc(C)cc3)c2)cc1	none
Cc1nc2ccccc2c(=O)n1-c1ccc(Br)cn1	aSyn UTR act -176
Cn1ncnc2c(=O)n(C)c(=O)nc1-2	none
Cc1ccc(-c2nn(Cc3ccccc3)cc2C=O)cc1	aSyn UTR act -138
CCN(CC)C(=O)c1ccc(NC(=O)Nc2ccccc2F)cc1	none
CC(C)c1ccc(N2C(=O)NC(=O)/C(=C/C=C/c3ccco3)C2=O)cc1	aSyn UTR act -130
O=Cc1cn(Cc2ccc([N+](=O)[O-])cc2)c2ccccc12	none
C=C1C(=O)O[C@@H]2C[C@@H](C)[C@H]3C=CC(=O)[C@]3(O)C[C@@H]12	aSyn UTR act -117
CN(C)c1ccc(-[n+]2c(-c3ccccc3)cc(-c3ccccc3)cc2-c2ccccc2)cc1	none
CN1C(=O)NC(=O)C(C)(C2=CCCCC2)C1=O (stereo not drawn)	aSyn UTR act -71
Cc1cc(C)cc(N2C(=O)NC(=O)/C(=C\C=C\c3ccco3)C2=O)c1	aSyn UTR act -116
COc1ccc(C[C@H]2NC[C@H](O)[C@H]2OC(C)=O)cc1	none
C[C@@]1(CO)[C@H](O)CC[C@@]2(C)[C@H]1CC[C@H]1C[C@@H]3C[C@@]12CC[C@]3(O)CO	none
CCC(=O)N1CC(=O)Nc2ccc(Br)cc2C1c1ccccc1 (stereo not drawn)	aSyn UTR act -71

Screens as filed in PubChem BioAssay.
